From the supplement of paper PMC11732987, “Enantioselective OTUD7B fragment discovery through chemoproteomics screening and high-throughput optimisation” (Communications Chemistry, 2025)

Assays:
Test in all cases: log2 ratio of Biotin-Ahx-Ub-VS probe labelling (fragment/DMSO); higher = less target engagement (more negative = stronger competition), active = hit call of the paper (q ≤ 0.05, log2 ratio ≤ -1)
Conditions in all cases: compound concentration: 200 uM; treatment time: 3 h
[1] = target: T1, USP19 (UniProt O94966)
T1 sequence (whole entry): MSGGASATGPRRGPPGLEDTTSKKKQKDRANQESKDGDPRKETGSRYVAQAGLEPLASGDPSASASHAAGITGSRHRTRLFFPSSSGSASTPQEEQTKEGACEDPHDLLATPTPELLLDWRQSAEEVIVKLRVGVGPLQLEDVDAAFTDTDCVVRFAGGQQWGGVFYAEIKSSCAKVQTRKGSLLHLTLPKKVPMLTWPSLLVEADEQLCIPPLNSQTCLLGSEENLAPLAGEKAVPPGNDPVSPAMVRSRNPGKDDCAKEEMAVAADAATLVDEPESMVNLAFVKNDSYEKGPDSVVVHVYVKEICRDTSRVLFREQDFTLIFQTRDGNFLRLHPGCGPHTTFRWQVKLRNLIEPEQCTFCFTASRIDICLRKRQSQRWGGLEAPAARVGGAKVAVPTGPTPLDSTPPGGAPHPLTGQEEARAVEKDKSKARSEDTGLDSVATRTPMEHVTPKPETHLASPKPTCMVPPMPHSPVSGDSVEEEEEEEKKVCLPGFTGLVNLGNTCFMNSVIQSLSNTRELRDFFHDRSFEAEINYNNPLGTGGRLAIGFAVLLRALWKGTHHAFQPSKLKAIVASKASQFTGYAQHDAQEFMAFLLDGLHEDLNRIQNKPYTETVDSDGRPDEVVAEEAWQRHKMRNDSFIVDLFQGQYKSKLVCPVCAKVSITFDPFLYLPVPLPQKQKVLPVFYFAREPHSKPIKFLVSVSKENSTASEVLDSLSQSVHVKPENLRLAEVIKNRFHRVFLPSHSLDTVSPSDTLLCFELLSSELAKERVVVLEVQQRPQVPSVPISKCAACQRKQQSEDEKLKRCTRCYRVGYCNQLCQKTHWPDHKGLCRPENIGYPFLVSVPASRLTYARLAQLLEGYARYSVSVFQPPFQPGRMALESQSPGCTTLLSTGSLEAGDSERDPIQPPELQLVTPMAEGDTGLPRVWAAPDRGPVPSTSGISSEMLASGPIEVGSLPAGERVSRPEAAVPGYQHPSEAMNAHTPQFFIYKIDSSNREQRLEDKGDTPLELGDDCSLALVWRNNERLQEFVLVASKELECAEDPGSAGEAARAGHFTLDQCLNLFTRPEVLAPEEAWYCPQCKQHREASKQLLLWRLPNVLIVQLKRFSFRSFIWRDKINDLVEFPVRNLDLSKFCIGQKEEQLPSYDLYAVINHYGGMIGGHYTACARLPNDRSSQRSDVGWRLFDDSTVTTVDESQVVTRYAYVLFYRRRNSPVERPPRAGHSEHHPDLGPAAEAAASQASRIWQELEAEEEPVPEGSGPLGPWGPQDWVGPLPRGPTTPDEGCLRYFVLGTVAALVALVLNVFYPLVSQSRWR
Procedure, shortened: (§1)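 HEK293T lysate, 495 µg per sample in Tris/CHAPS/IGEPAL buffer with protease inhibitors, was treated in triplicate with fragment at 200 µM or vehicle for 3 h and then with Biotin-Ahx-Ub-VS at 0.5 µM final for 1 h. Labelled DUBs were NeutrAvidin-enriched, digested with LysC and trypsin, and run by diaPASEF LC-MS/MS. Spectronaut label-free quantities were global-median-normalised, and values are average log2 fragment/vehicle ratios by unpaired t-test on proteins with ≥2 unique peptides.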

[2] = target: T2, USP22 (UniProt Q9UPT9)
T2 sequence (whole entry): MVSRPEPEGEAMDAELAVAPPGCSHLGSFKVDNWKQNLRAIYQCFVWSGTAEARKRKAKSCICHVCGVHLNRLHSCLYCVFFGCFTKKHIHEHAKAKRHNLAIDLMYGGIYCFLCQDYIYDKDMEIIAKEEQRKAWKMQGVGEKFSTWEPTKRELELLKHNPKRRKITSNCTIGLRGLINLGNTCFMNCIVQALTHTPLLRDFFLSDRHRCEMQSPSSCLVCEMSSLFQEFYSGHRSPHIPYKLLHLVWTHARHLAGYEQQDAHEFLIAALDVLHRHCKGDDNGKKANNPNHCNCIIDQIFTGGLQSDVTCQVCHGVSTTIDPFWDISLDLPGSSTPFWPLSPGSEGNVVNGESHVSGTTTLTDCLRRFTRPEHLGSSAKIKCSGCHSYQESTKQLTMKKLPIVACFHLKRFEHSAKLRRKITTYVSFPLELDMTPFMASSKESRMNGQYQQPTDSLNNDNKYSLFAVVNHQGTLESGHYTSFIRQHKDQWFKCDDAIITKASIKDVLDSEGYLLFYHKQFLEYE
Procedure, shortened: as §1

[3] = target: USP24 (UniProt Q9UPU5)
Procedure, shortened: as §1

[4] = target: T3, USP25 (UniProt Q9UHP3)
T3 sequence (whole entry): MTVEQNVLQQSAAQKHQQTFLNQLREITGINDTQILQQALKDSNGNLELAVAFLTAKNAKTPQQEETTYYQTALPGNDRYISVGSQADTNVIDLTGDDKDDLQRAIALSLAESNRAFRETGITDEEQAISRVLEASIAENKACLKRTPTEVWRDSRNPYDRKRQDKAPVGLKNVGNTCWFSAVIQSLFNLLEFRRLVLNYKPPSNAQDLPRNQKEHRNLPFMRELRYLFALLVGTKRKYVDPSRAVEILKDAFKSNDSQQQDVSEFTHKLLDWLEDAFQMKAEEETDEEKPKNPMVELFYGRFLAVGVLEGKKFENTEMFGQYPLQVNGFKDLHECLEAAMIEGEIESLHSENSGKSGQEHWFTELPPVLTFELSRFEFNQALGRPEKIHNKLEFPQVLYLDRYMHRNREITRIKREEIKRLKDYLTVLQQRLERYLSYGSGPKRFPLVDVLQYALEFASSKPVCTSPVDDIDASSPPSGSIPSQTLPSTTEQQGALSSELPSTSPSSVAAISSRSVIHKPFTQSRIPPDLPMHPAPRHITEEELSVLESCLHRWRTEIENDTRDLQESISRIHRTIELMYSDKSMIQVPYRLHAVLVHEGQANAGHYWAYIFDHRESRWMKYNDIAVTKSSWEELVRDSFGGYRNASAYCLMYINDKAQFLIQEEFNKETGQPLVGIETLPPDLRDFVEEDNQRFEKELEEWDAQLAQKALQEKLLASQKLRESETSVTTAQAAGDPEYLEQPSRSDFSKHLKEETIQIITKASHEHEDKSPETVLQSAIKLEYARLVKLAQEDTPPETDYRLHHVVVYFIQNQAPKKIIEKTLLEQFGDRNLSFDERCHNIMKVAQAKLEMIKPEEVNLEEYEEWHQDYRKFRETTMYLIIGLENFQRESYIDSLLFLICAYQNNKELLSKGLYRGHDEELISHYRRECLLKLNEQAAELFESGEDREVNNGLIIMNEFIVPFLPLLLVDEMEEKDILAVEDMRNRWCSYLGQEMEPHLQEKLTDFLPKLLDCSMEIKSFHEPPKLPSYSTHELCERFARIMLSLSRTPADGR
Procedure, shortened: as §1

[5] = target: T4, USP28 (UniProt Q96RU2)
T4 sequence (whole entry): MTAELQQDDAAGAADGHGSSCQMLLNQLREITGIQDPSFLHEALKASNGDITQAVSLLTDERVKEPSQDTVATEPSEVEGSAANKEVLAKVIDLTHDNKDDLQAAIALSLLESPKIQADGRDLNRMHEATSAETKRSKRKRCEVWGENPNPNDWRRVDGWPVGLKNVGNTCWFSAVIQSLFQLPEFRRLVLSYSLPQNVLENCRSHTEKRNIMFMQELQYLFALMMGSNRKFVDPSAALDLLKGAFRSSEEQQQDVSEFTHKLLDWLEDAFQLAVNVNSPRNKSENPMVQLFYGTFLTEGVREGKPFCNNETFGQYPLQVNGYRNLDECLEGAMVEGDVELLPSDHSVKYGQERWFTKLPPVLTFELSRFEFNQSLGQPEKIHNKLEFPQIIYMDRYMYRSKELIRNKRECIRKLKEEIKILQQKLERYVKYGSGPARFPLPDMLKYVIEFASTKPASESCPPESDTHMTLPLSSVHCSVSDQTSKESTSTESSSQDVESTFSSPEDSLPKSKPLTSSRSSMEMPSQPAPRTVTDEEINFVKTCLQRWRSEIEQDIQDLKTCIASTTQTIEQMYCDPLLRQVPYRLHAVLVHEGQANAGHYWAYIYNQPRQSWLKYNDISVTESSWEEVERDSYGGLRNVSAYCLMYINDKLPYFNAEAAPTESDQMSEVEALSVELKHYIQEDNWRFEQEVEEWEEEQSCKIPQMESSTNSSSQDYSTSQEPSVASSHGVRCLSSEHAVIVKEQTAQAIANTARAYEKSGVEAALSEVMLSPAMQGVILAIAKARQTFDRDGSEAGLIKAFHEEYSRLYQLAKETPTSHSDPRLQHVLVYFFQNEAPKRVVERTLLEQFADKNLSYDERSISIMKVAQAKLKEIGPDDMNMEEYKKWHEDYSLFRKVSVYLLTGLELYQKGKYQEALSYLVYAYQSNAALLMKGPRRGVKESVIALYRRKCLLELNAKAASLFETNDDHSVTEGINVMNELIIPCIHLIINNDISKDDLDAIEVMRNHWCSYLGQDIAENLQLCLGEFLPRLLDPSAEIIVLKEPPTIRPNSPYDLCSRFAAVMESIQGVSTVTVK
Procedure, shortened: as §1

Measured: log2 ratio of Biotin-Ahx-Ub-VS probe labelling

Chain of USP24 (Q9UPU5 whole entry): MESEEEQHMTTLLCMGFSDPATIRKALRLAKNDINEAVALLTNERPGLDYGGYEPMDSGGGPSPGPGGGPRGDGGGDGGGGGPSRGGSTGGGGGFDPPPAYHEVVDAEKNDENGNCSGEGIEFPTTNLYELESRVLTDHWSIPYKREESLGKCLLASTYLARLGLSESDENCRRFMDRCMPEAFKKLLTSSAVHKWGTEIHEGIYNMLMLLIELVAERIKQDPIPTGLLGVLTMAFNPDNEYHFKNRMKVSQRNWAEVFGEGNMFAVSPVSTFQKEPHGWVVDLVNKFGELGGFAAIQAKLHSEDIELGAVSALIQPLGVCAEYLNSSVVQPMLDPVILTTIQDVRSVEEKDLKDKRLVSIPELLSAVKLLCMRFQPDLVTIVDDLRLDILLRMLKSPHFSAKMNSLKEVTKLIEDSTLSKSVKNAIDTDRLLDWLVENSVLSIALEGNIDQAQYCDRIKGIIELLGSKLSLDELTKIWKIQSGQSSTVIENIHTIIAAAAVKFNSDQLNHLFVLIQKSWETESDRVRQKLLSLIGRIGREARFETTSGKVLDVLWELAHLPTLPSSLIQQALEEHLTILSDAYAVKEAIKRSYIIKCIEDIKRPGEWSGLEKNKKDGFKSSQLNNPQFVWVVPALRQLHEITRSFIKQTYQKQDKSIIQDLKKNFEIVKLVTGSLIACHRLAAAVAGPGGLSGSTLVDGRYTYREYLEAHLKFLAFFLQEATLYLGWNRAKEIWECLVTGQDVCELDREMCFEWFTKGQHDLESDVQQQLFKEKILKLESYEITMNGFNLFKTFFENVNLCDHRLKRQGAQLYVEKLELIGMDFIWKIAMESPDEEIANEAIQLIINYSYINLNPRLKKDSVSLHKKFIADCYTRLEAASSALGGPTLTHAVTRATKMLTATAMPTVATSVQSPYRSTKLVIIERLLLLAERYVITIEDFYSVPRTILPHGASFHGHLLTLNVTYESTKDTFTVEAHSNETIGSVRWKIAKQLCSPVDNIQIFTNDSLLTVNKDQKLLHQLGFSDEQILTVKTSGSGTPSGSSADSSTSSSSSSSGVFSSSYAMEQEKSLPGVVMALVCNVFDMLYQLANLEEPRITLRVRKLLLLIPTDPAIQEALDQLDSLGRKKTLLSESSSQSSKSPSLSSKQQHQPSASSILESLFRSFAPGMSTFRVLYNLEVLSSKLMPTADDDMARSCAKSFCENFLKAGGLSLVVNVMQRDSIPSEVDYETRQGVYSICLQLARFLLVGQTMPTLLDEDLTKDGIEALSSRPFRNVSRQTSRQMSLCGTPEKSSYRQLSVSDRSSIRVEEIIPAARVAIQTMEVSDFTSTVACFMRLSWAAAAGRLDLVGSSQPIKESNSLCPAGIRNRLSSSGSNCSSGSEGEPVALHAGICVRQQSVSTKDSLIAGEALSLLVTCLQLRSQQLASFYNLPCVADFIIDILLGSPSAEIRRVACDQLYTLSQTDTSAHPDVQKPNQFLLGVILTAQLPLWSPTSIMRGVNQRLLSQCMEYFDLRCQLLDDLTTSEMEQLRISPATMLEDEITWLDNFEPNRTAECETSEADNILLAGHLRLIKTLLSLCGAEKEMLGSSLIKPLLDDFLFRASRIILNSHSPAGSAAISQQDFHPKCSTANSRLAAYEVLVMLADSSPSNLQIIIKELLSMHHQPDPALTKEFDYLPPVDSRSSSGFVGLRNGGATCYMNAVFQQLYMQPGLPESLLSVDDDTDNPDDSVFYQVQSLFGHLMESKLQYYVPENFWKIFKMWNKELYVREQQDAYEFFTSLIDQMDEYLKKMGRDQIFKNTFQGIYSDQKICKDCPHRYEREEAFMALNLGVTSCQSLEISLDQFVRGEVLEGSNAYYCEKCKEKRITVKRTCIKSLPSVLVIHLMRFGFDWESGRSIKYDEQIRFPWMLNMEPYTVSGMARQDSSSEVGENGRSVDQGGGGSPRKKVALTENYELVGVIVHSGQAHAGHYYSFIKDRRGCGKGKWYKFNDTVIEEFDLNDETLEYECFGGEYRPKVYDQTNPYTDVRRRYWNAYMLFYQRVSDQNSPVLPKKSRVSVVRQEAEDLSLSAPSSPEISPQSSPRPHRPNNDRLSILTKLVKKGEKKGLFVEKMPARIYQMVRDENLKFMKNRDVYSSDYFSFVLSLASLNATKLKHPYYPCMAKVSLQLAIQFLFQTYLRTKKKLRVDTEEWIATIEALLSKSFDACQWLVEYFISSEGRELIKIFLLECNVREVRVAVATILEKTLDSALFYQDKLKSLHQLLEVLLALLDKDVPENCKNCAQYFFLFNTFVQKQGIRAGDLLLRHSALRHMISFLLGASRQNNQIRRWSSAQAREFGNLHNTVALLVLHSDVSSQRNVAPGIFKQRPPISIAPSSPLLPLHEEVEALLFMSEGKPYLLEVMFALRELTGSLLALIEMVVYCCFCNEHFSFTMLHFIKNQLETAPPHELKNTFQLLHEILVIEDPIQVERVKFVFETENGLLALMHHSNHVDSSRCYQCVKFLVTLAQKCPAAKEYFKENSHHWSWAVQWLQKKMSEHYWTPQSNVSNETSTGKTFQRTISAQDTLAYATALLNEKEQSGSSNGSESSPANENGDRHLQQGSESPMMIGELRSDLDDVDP

Cl.O=C(CCl)N1CC(c2ccc(Br)cn2)C1
inactive: [1] -0.658 | [2] -0.346 | [3] -0.76 | [4] -0.491 | [5] -0.738
